# An excerpt weighted towards active compounds, which were near 4.3% of everything screened.
# TRPM1 prom inh: inhibitors of MITF-dependent TRPM1 promoter reporter, primary screen, cell-based, SK-MEL-5, single point, luciferase; SK-MEL-5 TRPM1 promoter luciferase, 24 h; inhibition, % at 12.5 µM; 0.83% of 330,000 active;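 active means mean inhibition across replicates of 60% or more, whatever share of single replicates reaches that level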
# HIF-2a inh: HIF-2a reporter inhibitors, primary screen, luminescence, 786-0 RCC cells; 786-0 RCC cells HIF-2a reporter, luciferase luminescence, overnight; inhibition, % at 18.8 µM; 0.72% of 360,000 active;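 active means inhibition of the luminescence signal of 40% or more relative to plate controls, in a single-dose primary screen at 18.75 µM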
# CHOP inhibitor: inhibitors of CHOP promoter induction, primary screen, cell-based, unfolded protein response, luciferase reporter | inhibition, % at 10 µM | 3.8% of 220,000 active | CHO-K1 CHOP-promoter luciferase, tunicamycin-induced, 15-18 h;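 active means compounds that reduced the stress-induced luciferase reporter signal by more than about 70% of percent inhibition, limit read from the data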;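 further: 0% = tunicamycin plus vehicle and 100% = wells without tunicamycin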
# KKLEB tox: cytotoxicity in KKLEB CF airway cells, primary screen, cytotoxicity control for CF NF-kB inhibitor project, cell-based, uHTS, fluorescence assay plates; KKLEB CF airway cells viability, ATPlite luminescence, overnight; stronger effect = lower value; cells stimulated with P. aeruginosa culture filtrate; activity change (cytotoxicity), % at 5 µM; 0.36% of 360,000 active;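 active means corrected activity change at or below -50% at 5 µM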
# CF NFkB inh: inhibitors of PAF-induced NF-kB signaling, primary screen, cell-based, GFP fluorescence, uHTS. KKLEB NF-kB-GFP reporter, GFP fluorescence overnight. inhibition, % at 5 µM. 0.86% of 360,000 active;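 active means at least 50% inhibition at 5 µM, scaled per plate between neutral and stimulator controls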;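 further: PAF is a Pseudomonas aeruginosa culture filtrate used as stimulus; plate controls were PAF-stimulated DMSO wells for no effect and unstimulated DMSO wells for full effect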
# Peg3 prom inh-1: Peg3 promoter-driven luciferase inhibitors, primary screen, cell-based, HeLa, luciferase luminescence; HeLa PEG-Prom luciferase reporter, overnight; inhibition, % at 20 µM; 1.7% of 360,000 active; AID 588405, 2011;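 active means inhibition of at least 50% at 20 µM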
# Peg3 prom inh-2: Peg3 promoter reporter inhibitors, retest, confirmation, cell-based, HeLa, luciferase reporter, single concentration. shares compounds with Peg3 prom inh-1. HeLa PEG-Prom luciferase reporter, luminescence, overnight. inhibition, % at 20 µM. 84% of 1,300 active. AID 602417, 2012;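 active means at 20 µM dose, 40% or more inhibition averaged across four replicates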
# Active calls of the source: *; x = no result given.
SMILES,TRPM1 prom inh,HIF-2a inh,CHOP inhibitor,KKLEB tox,CF NFkB inh,Peg3 prom inh-1,Peg3 prom inh-2
O=C(Nc1ccccc1C(=O)N1CCN(Cc2ccccc2)CC1)c1ccccc1,-4.3,2.1,x,19.5,-3.9,26.5,x
COc1ccc(S(=O)(=O)/N=C2\C=C(Nc3ccc(O)cc3)C(=O)c3ccccc32)cc1,99.0*,1.2,x,-73.8*,100.7*,104.2*,97.8*
COc1cc(-c2cc(C(=O)N(C)Cc3ccccc3)c3ccccc3n2)cc(OC)c1OC,10.2,9.5,x,-5.2,-23.7,55.8*,52.4*
COc1ccccc1OC(=O)c1cc2ccccc2oc1=O,-8.7,8.2,x,3.5,-7.6,-4.3,x
COc1ccc(C(=O)/C=C/c2ccc(N(C)C)cc2)c(OC)c1,-14.2,-171.0,-3.3,-19.6,-18.3,-43.2,x
Cc1cccc(C(=O)O/N=C(\N)c2ccccn2)c1,35.2,32.0,x,-20.3,-15.5,56.3*,40.4*
Cn1ccc(NC(=O)Nc2cccc(C(F)(F)F)c2)n1,6.5,-29.1,17.9,-1.2,6.4,-11.5,x
COc1ccccc1N(CC(=O)N/N=C/c1c(O)ccc2ccccc12)S(C)(=O)=O,48.3,22.0,61.1,-1.8,1.3,50.3*,70.1*
O=C(O)Cc1c[nH]c2ccccc12,x,23.0,x,-3.2,6.7,-2.5,x
CC(C)N1C(=O)C(Cc2nc3ccccc3c(=O)n2-c2ccccc2)c2ccccc21 (stereo not given),-0.6,18.2,10.9,3.8,-16.4,15.8,x
COc1cc(NC(=O)Nc2nc(C(N)CCc3ccccc3)cs2)cc(OC)c1OC (stereo not given),x,-21.7,x,5.7,-21.6,73.9*,82.6*
O=C(Cc1ccc(NS(=O)(=O)c2ccc(F)cc2)cc1)NCc1cccnc1,x,6.6,x,7.5,-2.8,6.3,x
CCn1cc(S(=O)(=O)c2ccccc2)c(=O)c2cc(F)c(N3CCN(C)CC3)cc21,4.9,11.4,x,-6.8,7.0,3.8,x
COc1cc(C(=O)Nc2nc(OC)c(-c3ccccc3)c(OC)n2)cc(OC)c1OC,15.1,-11.8,34.0,-14.2,6.2,50.4*,43.4*
O=C(NCc1ccccc1Cl)C1CCC(CNc2c(N3CCOCC3)c(=O)c2=O)CC1 (stereo not given),-10.4,14.5,-9.7,-1.0,-4.5,3.4,x
CC1CCN(c2ccc(-c3cccs3)nn2)CC1,79.3*,78.0*,x,-80.9*,-21.7,82.5*,77.5*
CSc1nc(COC(=O)NC(C)C)c(COC(=O)NC(C)C)n1Cc1ccccc1,x,10.0,x,-4.1,-2.3,6.7,x
O=C1NC[C@H](CCCCN2C[C@H](Cc3ccc(O)cc3)N(Cc3ccccc3)C(=O)C2=O)N(CC2CCCCC2)C1=O,x,3.1,x,x,x,x,x
CN(C)CCNc1nc(-c2ccccc2F)c2sccc2n1,x,-1.0,x,-9.5,12.4,-0.9,x
CN(C)C(=O)NC(Nc1ccc(Cl)cc1Cl)C(Cl)(Cl)Cl (stereo not given),7.8,-4.5,66.0,-9.5,-13.7,24.9,x
COc1ccc(NC(=O)Nc2nc(C(N)C3CCCCC3)cs2)cc1 (stereo not given),x,-2.0,x,-8.0,9.8,54.4*,71.4*
O=C(NCC1CCCO1)C(c1ccc(F)cc1)N(C(=O)Cn1nnc(-c2ccc(F)cc2)n1)c1cccc(O)c1 (stereo not given),3.9,18.8,26.9,-11.7,5.2,55.7*,51.0*
CCN(CC)CCCCNc1ncc2cc(-c3cc(OC)cc(OC)c3)c(NC(=O)NC(C)(C)C)nc2n1,73.4*,-8.6,x,-28.1,22.8,74.3*,77.0*
CCN(CC)CCNC(=O)c1ccc(NC(=O)c2cccc(S(=O)(=O)N(C)C3CCCCC3)c2)cc1,73.2*,24.4,x,-18.8,10.7,82.6*,89.1*
N/C(=N\OC(=O)c1ccccc1)c1ccccn1,56.0,-44.2,86.5*,-0.1,-3.3,95.3*,8.5
SMILES,TRPM1 prom inh,HIF-2a inh,CHOP inhibitor,KKLEB tox,CF NFkB inh,Peg3 prom inh-1,Peg3 prom inh-2
CCOc1ccc(NC(=S)Nc2ccc(OCc3ccccc3)cc2)cc1,-8.4,-10.2,3.8,-6.3,-4.7,-20.2,x
COc1ccc(CCn2c(=N)c(C(=O)NC3CCCC3)cc3c(=O)n4cccc(C)c4nc32)cc1,12.2,-10.1,x,-3.0,-19.2,99.2*,63.7*
O=C(CCn1cnc(-c2ccccc2)c1-c1ccccc1)N/N=C/c1ccccc1O,27.2,22.0,51.0,-1.2,17.4,55.6*,69.7*
COC(=O)c1cnc(SCC(=O)c2ccccc2)n1C,-31.4,-242.8,x,-1.8,-4.1,-247.1,x
COc1cc2c(cc1NC(=O)Nc1ccc(C)cc1)oc1ccccc12,-25.0,-116.9,58.6,15.6,-3.1,-68.2,x
Oc1[nH]c2c(Cl)cc(Cl)cc2c1N=NC(=S)NCC1CCCO1 (stereo not given),33.8,23.0,15.3,17.7,-42.0,97.3*,38.4
C[C@]12CCC(=O)CC1=CCC1C3CC=C(C#N)[C@@]3(C)CC[C@@]12O (stereo not given in full),9.9,14.9,x,-1.9,-7.2,-7.8,x
CCOc1cc(C2c3c(oc4cc(C)c(Cl)cc4c3=O)C(=O)N2Cc2ccco2)ccc1O (stereo not given),19.7,12.8,95.8*,0.0,19.3,67.0*,17.4
CN1CCCCC1(C)C(=O)NCc1ccc(C(C)(C)C)cc1 (stereo not given),x,0.2,x,2.1,-17.0,-5.6,x
CC1(C(=O)Nc2ccc3c(c2)OCCO3)CN(S(C)(=O)=O)CC(=O)N1CCCn1ccnc1 (stereo not given),x,2.3,x,x,x,x,x
CN1CCN(CC(=O)N2N=C(c3cccs3)CC2c2ccco2)CC1 (stereo not given),10.7,11.1,-17.2,5.5,5.0,-0.6,x
CC(C)c1ccc(-c2nc3ccccc3s2)cc1,92.1*,77.3*,92.8*,-79.1*,21.0,72.1*,83.1*
O=C(NCc1cccc(C(F)(F)F)c1)C1CCCN(c2ncccn2)C1 (stereo not given),-1.0,3.8,3.1,-2.7,-4.1,30.0,x
CN(C)CCNc1ncnc2c1ncn2[C@H]1CN(Cc2ccc(-c3ccccc3)cc2)C[C@@H](CO)O1,x,-2.9,x,-5.2,10.1,79.9*,74.8*
